LGR2 antag: blocks bursicon-induced cAMP signaling via Drosophila LGR2; AID 720647; inhibition, % at 9.99 µM; HEK293 LGR2, CRE-luciferase, bursicon-stimulated, 4 h; 0.35% of 380,000 active;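 active = drop in luminescence signal, shown as inhibition above about 50% in the replicate tests, limit read from the data, passing the limit was not always enough; inconclusive = probably only some replicates passing the limit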;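 also: agonist challenge used bursicon conditioned medium at about half maximal strength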
KKLEB tox: reduces viability of KKLEB cystic fibrosis airway cells | KKLEB CF airway cells viability, ATPlite luminescence, overnight; active compounds read low; cells stimulated with P. aeruginosa culture filtrate | activity change (cytotoxicity), % at 5 µM | 0.36% of 360,000 active | AID 602141;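 active = corrected activity change at or below -50% at 5 µM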
EWS-Fli block: blocks EWS/Fli oncoprotein-driven transcription | A673 NR0B1-luciferase reporter, viability-normalised | inhibition, % at 12.6 µM | 0.67% of 350,000 active | AID 651661;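 active = mean inhibition of at least 50% after viability correction, with every replicate also passing that limit; inconclusive = mean reaches 50% but only one of two replicates passes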;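 also: firefly luciferase signal divided by Alamar Blue viability fluorescence both relative to DMSO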
CF NFkB inh: inhibitors of cystic fibrosis induced NF-kB; 0.86% of 360,000 active; KKLEB NF-kB-GFP reporter, PAF-induced, GFP fluorescence overnight; inhibition, % at 5 µM;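 active = at least 50% inhibition at 5 µM, scaled per plate between neutral and stimulator controls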;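 also: PAF is a Pseudomonas aeruginosa culture filtrate used as stimulus; plate controls were PAF-stimulated DMSO wells for no effect and unstimulated DMSO wells for full effect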
PAX8 reporter: inhibitors of PAX8 transcriptional activity in RMG-I cells. AID 652154. RMG-I TPO-luciferase reporter, SteadyGlo, 24 h. inhibition, % at 12.6 µM. 1.2% of 360,000 active;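 active = mean replicate inhibition at least 60% with every replicate also reaching 60%; inconclusive = only one of the two criteria is met; inactive = mean below 60% and not all replicates reaching 60%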;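 also: luciferase light reporting Pax8 driven TPO promoter activity; plate controls were median of neutral control wells for no effect and mitoxantrone controls for full effect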
Shn3 inh set2: inhibitors of Schnurri-3 3'UTR reporter in osteoblasts; Clone20 osteoblast Shn3 3'UTR firefly luciferase, 24 h; inhibition, % at 12.5 µM; 0.52% of 360,000 active; AID 588674;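 active = mean inhibition of at least 75% with every replicate also reaching 75%; inconclusive = mean inhibition at least 75% but some replicate below; inactive = mean inhibition below 75%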;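 also: 0% = median of neutral control wells and 100% = pilot-screen positive control compound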
An asterisk follows results filed as active; ? = inconclusive; / = no result given; ! = not active in a repeat. An excerpt weighted towards active compounds, which were near 2% of everything screened.

SMILES	LGR2 antag	KKLEB tox	EWS-Fli block	CF NFkB inh	PAX8 reporter	Shn3 inh set2
O=C(c1ccc(Br)cc1)c1cc([N+](=O)[O-])ccc1N1CCCCC1	/	-47.0	/	42.2	97.0*	2.4
C[C@@H]1CCCCO[C@H](CN(C)Cc2ccc(Cl)c(Cl)c2)[C@H](C)CN([C@@H](C)CO)C(=O)c2cc(NS(=O)(=O)c3ccc(Cl)cc3)ccc2O1	-7.0	/	5.1	/	95.4*	/
CC1(c2ccccc2)CC(C)(C)N2C(=O)C3(C(C#N)=C(N)Oc4cc(O)ccc43)c3cccc1c32 (centres undefined)	-2.6	4.1	5.9	12.8	/	15.0
COc1ccc(S(=O)(=O)Nc2ccc3c(c2)[C@@H]2C[C@H](CC(=O)O)O[C@H](CO)[C@@H]2O3)cc1	6.9	/	3.1	/	/	/
COc1ccc(C(=O)Nc2ccc3c(c2)OC[C@@H](C)N(Cc2cocn2)C[C@H](C)[C@H](OC)CN(C)C3=O)cc1	8.8	/	-21.1	/	0.3	/
O=C(N/N=C/c1cn(-c2cccs2)nc1-c1ccccc1)c1ccccc1O	73.7*	-1.8	/	15.4	22.5	11.9
Cn1c(=O)cc(SCC(=O)Nc2ccccn2)c2ccccc21	/	/	/	/	16.0	/
CCC1(c2ccccc2)C(=O)N(C(=O)OC(C)(C)C)N1C(=O)OC(C)(C)C (centres undefined)	1.5	1.8	-1.7	-16.9	-4.8	-7.8
CC(=O)c1ccc(NC(=O)c2cnn3ccccc23)cc1	?	15.4	69.2*	-25.1	33.9	80.0
C[C@@H]1CN([C@H](C)CO)C(=O)Cc2cc(NS(=O)(=O)c3ccc(Cl)cc3)ccc2O[C@H]1CN(C)C(=O)Nc1cccc2ccccc12	21.0	/	12.9	/	/	/
CO[C@H]1CC[C@@H]2CCOc3ccc(C#N)cc3C(=O)N(C)C[C@@H](OC)[C@H](C)C(=O)N(C)C[C@@H]1O2	-0.2	/	-2.2	/	3.0	/
COc1ccc(-c2cc3c(=O)n(CC(=O)NCCCN4CCC(Cc5ccccc5)CC4)ncn3n2)cc1	7.6	-61.9*	-4.5	23.6	7.6	69.9
CN(Cc1ccccc1)C(=O)c1cccc(NC(=O)Cc2ccc([N+](=O)[O-])cc2)c1	-16.4	-4.2	11.0	1.4	15.3	88.0*
CN(C)c1ccc(CNC(=O)C2(C)Cc3c(-c4ccc(N(C)C)cc4)ccnc3O2)cc1 (centres undefined)	5.0	-1.1	-7.1	12.6	-11.6	-15.2
Cc1ccc(S(=O)(=O)Nc2ccc(O)c3ncccc23)cc1	13.2	-4.6	-31.7	12.0	54.8	91.5*
C[C@@H]1CN([C@H](C)CO)C(=O)c2cc(NS(=O)(=O)c3ccccc3)ccc2O[C@@H](C)CCCCO[C@@H]1CN(C)S(=O)(=O)c1ccc(Cl)cc1	7.5	/	-0.2	/	52.3	/
COc1cccc(C(=O)Nc2ccc3c(c2)OC[C@H](C)N(C(C)=O)C[C@H](C)[C@H](OC)CN(C)C3=O)c1	-12.8	/	-1.1	/	6.3	/
C1CCC(C(CC2CCCCN2)C2CCCCC2)CC1 (centres undefined)	57.9*!	-17.1	?	10.3	-3.8	?
CO[C@H]1CN(C)C(=O)c2cc(NC(C)=O)ccc2OC[C@@H](C)NC[C@H]1C	-4.7	/	12.0	/	-5.9	/
O=C(Oc1c(-c2ccccc2)oc2ccccc2c1=O)c1ccccc1	-25.3	5.7	/	11.4	/	-8.8
Cn1cc(C(=O)c2ccc(Cl)cc2Cl)cc1C(=O)N/N=C(\N)COc1ccc(Cl)cc1	0.4	0.8	24.5	5.1	69.6*	18.2
COc1ccc(-n2nc3cc(C)c(NC(C)=O)cc3n2)cc1	47.8	-7.6	50.6*	-2.1	-135.0	-11.5
C[C@@H]1CCCCO[C@@H](CN(C)CC2CCCCC2)[C@@H](C)CN([C@@H](C)CO)C(=O)c2cc(NC(=O)Nc3ccccc3)ccc2O1	8.1	/	-0.6	/	8.6	/
COc1nc(Nc2nc3ccccc3c(=O)[nH]2)nc2ccc(C)cc12	52.4*	-0.5	34.8	47.6	75.7*	52.4
CC1=C(CC(=O)c2ccccc2)C(=O)c2ccccc2C1=O	/	-37.7	/	77.0*	-19.0	2.0
SMILES	LGR2 antag	KKLEB tox	EWS-Fli block	CF NFkB inh	PAX8 reporter	Shn3 inh set2
C[C@H](CO)N1C[C@H](C)[C@@H](CN(C)Cc2ccccc2)Oc2ccc(NC(=O)Nc3ccc(C(F)(F)F)cc3)cc2CC1=O	9.1	/	23.2	/	96.3*	/
CC(Sc1nc2ccccc2c(=O)n1C)C(=O)Nc1ccc2c(c1)OCCO2 (centres undefined)	-0.2	3.3	11.7	2.5	12.5	85.8*
Cc1ccc(-c2ccc(CN3C(C)C(=O)N(Cc4cn(Cc5ccco5)nn4)CCS3(=O)=O)cc2)cc1 (centres undefined)	27.0	2.9	-5.7	39.6	22.1	8.5
CCCN1[C@@H]2c3cccc(=O)n3C[C@@H]2[C@@H](CO)[C@@H]1C(=O)N1CCCCC1	3.8	/	5.2	/	-15.1	/
CCCC(=O)Nc1ccc2c(c1)OC[C@H](C)N(Cc1ccc(F)cc1)C[C@H](C)[C@@H](OC)CN(C)C2=O	24.2	/	8.2	/	12.6	/
CC(=O)Oc1ccccc1/C=C/c1nc2ccccc2c(=O)o1	65.5*	-0.2	44.5	-4.2	54.0	6.4
CNC[C@@H]1Oc2cc(C#CC3CCCCC3)ccc2S(=O)(=O)N([C@@H](C)CO)C[C@@H]1C	34.1	/	56.0*	/	91.8*	/
C[C@H]1CN([C@@H](C)CO)C(=O)Cc2cc(NS(=O)(=O)c3ccc(Cl)cc3)ccc2O[C@@H]1CN(C)Cc1ccc(C(F)(F)F)cc1	25.0	/	3.7	/	24.8	/
O=c1cc(-c2ccc(O)c(O)c2)oc2ccc3ccccc3c12	-28.6	-32.1	61.8*	-91.9	-20.0	78.3
Cc1ccc(S(=O)(=O)Nc2ccc(O)c3cccnc23)cc1	9.5	4.7	-35.0	58.8*	32.8	27.0
CCCCOc1cc(C(=O)OCCN(CC)CC)ccc1N	-5.1	1.6	7.9	-10.9	-6.8	-3.7
C[C@@H]1CCCCO[C@@H](CN(C)Cc2ccc(C(F)(F)F)cc2)[C@H](C)CN([C@@H](C)CO)C(=O)c2cc(NS(=O)(=O)c3ccc(Cl)cc3)ccc2O1	22.8	/	17.6	/	102.6*	/
COc1ccc(CN(C)C[C@@H]2Oc3ccc(NC(=O)C4CCCCC4)cc3C(=O)N([C@@H](C)CO)C[C@@H]2C)cc1	-2.2	/	14.8	/	-19.7	/
CC(C)(C)NC(=O)NC(=O)CN1CCN(c2ccccc2)CC1	/	-7.7	11.0	5.9	19.3	6.5
Cc1nc2ccc(NC(=O)c3cccc(S(=O)(=O)N(C)c4ccccc4)c3)cc2s1	/	14.2	/	-7.9	/	89.6*
Cc1ccc(S(=O)(=O)Nc2ccc3c(c2)C(=O)N([C@H](C)CO)C[C@H](C)[C@H](CN(C)S(=O)(=O)c2ccc(Cl)cc2)OCCCC[C@H](C)O3)cc1	0.8	/	17.9	/	65.6*	/

From PubChem
